Only some compounds are listed: those with a hit (about 2% of all), similar ones and a draw of the others.
eIF4E 4G PPI: eIF4E–eIF4G protein interaction inhibitors, primary screen, biochemical, uHTS, TR-FRET, eIF4GI fragment. TR-FRET eIF4E-eIF4GI(517-606) binding, 2 h. inhibition, % at 21.7 µM. actives 0.37% (n = 220,000). AID 782, 2007;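 active = inhibition above about 30%, limit read from the data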;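 note: 0% = full FRET control wells and 100% = background wells lacking eIF4GI fragment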
Autophagy HCS: autophagy modulators in MEF cells, primary screen, imaging, high-content, MEF GFP-LC3. calls only at 10 µM (by protocol). actives 0.98% (n = 190,000). MEF GFP-LC3 puncta imaging; test concentration mostly 10 µM;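 active = percentage of spot-positive cells more than 3 SD above its plate mean, without a fluorescence outlier flag or 80% toxicity; inconclusive = no clear call, values can overlap the other calls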;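 note: spot-positive cell cutoff set from DMSO-treated cells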
INS promoter inh: inhibitors of insulin promoter-driven GFP, primary screen, imaging, TRM-6 cells (human fetal islet line), eGFP reporter, cell count; reporter expression induced with tamoxifen; inhibition, % at 2 µM; actives 0.9% (n = 130,000); AID 1273, 2008;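 active = inhibition above the mean plus 3 SD, with well images judged a real hit on visual review, cut at about 60% in these data, passing the limit was not always enough; inconclusive = inhibition over the cutoff but images rejected on review; inactive = inhibition not above the cutoff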
PERK inhibitor: block of dimerizer-induced PERK translation repression, primary screen, PERK inhibitor project, CHO PERK-DD cells, SEAP luminescence, HTS; Eukaryotic translation initiation factor 2-alpha kinase 3 (Homo sapiens), Q9NZJ5; CHO PERK-DD fusion, SEAP luminescence translation reporter; inhibition, % at 5.6 µM; actives 0.17% (n = 220,000);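 active = inhibition above the mean inhibition of all tested compounds plus 3 SD, set separately per screening campaign, cut at about 2.9% in these data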;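 note: PERK kinase domain activated by AP20187 dimerizer at 100 nM; 0% = DMSO with dimerizer and 100% = rapamycin at 8.4 µM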
Target sequence (Q9NZJ5 whole entry, looked up, the tested form may be a part): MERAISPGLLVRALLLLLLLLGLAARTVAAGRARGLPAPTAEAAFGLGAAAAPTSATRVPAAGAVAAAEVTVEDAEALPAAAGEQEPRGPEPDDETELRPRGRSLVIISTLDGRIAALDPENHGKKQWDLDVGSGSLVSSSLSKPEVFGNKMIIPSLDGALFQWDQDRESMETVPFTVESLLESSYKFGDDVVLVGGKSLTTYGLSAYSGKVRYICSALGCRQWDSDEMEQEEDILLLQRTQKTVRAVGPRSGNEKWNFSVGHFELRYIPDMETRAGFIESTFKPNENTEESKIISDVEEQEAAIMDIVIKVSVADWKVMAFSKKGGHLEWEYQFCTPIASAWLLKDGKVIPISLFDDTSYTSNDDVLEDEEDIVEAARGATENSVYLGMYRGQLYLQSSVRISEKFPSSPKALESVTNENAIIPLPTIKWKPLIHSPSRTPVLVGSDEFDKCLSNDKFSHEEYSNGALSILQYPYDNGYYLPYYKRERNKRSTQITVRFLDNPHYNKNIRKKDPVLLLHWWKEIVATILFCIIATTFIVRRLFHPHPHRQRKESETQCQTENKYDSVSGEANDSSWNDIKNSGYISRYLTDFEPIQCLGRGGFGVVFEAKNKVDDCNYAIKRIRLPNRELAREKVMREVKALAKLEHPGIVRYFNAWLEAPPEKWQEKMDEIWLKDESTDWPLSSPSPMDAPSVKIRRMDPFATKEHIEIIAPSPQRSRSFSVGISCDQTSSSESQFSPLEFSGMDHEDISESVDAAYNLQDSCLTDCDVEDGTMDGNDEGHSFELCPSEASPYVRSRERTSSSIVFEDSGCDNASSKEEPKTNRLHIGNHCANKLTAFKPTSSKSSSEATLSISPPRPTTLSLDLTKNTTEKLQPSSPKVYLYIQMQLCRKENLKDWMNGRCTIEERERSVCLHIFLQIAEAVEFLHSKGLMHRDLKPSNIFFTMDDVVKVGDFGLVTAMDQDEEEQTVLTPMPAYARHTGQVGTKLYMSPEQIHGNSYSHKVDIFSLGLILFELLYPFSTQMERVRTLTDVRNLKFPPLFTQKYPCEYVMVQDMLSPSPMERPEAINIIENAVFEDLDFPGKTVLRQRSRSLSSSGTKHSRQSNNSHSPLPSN
Ins promoter up: insulin promoter activators in MIN6 cells, imaging, high-content screening, mouse beta cells; MIN6 insulin promoter-GFP reporter; active compounds read high; z-score at 5 µM; AID 1625, 2009; actives 0.3% (n = 190,000);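 active = z-score above 3 at 5 µM with at least 500 cells counted in the well; inconclusive = wells under 500 cells, flagged as cytotoxic or low count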
* = called active by the depositor; [ ] = another dose, or the depositor's remark.

Results for O=C1NC(=O)C(CCc2ccncc2)(Cc2ccc(OCc3ccccc3)cc2)C(=O)N1 ?
eIF4E 4G PPI: -6.7; PERK inhibitor: -1.7; Ins promoter up: -0.08

Results for CN1CCN(Cc2ccccc2Sc2ccccc2)CC1 ?
eIF4E 4G PPI: -4.5; Autophagy HCS: inactive; INS promoter inh: 7.7; PERK inhibitor: -0.6; Ins promoter up: 0.01

Results for CC(=O)N(C1=NCCCS1)c1ccccc1Cl ?
eIF4E 4G PPI: -0.3; Autophagy HCS: inactive; INS promoter inh: 7.7; PERK inhibitor: 0.8; Ins promoter up: 2.37

How did COc1cc(/C=C2\C(=O)NC(=O)N(c3ccccc3)C2=O)c([N+](=O)[O-])cc1OC do in these assays?
eIF4E 4G PPI: 4.5; Autophagy HCS: inactive; INS promoter inh: 47.4; PERK inhibitor: 3.0*; Ins promoter up: 0.91

What do the screens show for `COc1cc(CN2CCN(c3cc(C)ccc3C)CC2)ccc1O`?
eIF4E 4G PPI: 1.4; Autophagy HCS: active; INS promoter inh: -48.4; PERK inhibitor: 0.9; Ins promoter up: -8.07

Results for Cc1cc([N+](=O)[O-])c2ccccc2[n+]1[O-] ?
eIF4E 4G PPI: 2.8; PERK inhibitor: -0.8; Ins promoter up: -6.12

How did O=C(NC(=O)c1c(F)cccc1F)Nc1cc(Cl)c(F)c(Cl)c1F do in these assays?
eIF4E 4G PPI: 5.3; PERK inhibitor: 1.4; Ins promoter up: -1.17

How did COc1ccc(C2NCc3ccc4c(c3-n3cccc32)OCO4)cc1O (stereo not drawn) do in these assays?
eIF4E 4G PPI: -20.6; Autophagy HCS: active; INS promoter inh: -49.3; PERK inhibitor: -1.2; Ins promoter up: -1.79

What do the screens show for `C=CCN(CC=C)Cc1c[nH]c2ccccc12`?
eIF4E 4G PPI: -10.2; Autophagy HCS: inactive; PERK inhibitor: 2.3; Ins promoter up: -1.05

Results for COc1ccc(C(c2c(O)c3ccccc3oc2=O)c2c(C)n(C)n(-c3ccccc3)c2=O)cc1 (stereo not drawn) ?
eIF4E 4G PPI: 2.6; Autophagy HCS: inactive; INS promoter inh: 64.3*; PERK inhibitor: 1.7; Ins promoter up: -0.08

Results for CN(C)c1cccc2c(C#N)ccc(N(C)C)c12 ?
eIF4E 4G PPI: 1.4; Autophagy HCS: inactive; INS promoter inh: 86.7*; PERK inhibitor: 0.5; Ins promoter up: 0.68

What do the screens show for `O=C(Cn1ccc2ccccc2c1=O)NCC(=O)N1CCC2(CC1)OCCO2`?
eIF4E 4G PPI: 5.6; Autophagy HCS: inactive; PERK inhibitor: -0.6; Ins promoter up: -0.21

How did C=C1C[C@@H]2[C@H](CC[C@]3(C)C(=O)CC[C@@H]23)[C@@]2(C)C=CC(=O)C=C12 do in these assays?
eIF4E 4G PPI: 1.3; PERK inhibitor: 0.7; Ins promoter up: 0.12

Results for N#CC12CNCC1CN=N2 (stereo not drawn) ?
eIF4E 4G PPI: 2.9; PERK inhibitor: 1.4; Ins promoter up: 0.1

Results for CN1/C(=C\C=C\C2=[N+](C)c3ccc4ccccc4c3C2(C)C)C(C)(C)c2ccccc21 ?
eIF4E 4G PPI: -169.0; Autophagy HCS: active; INS promoter inh: -151.3; PERK inhibitor: -3.2; Ins promoter up: inconclusive

How did c1cc2n(c1)-c1c(ccc3c1OCO3)CNC2c1ccc2c(c1)OCO2 (stereo not drawn) do in these assays?
eIF4E 4G PPI: -2.1; Autophagy HCS: inactive; PERK inhibitor: -1.7; Ins promoter up: 0.12

What do the screens show for `CC(=O)Cc1c[nH]c2ccccc12`?
eIF4E 4G PPI: 97.0*; PERK inhibitor: 0.9; Ins promoter up: 0.1

How did O=c1[nH]c(O)c(/C=C2/C=CC(c3cc(Cl)ccc3Cl)=N2)c(=O)[nH]1 do in these assays?
eIF4E 4G PPI: -12.6; PERK inhibitor: 0.9; Ins promoter up: 2.42

Results for Cc1cc2ccccc2c(=O)n1CC(=O)NCC(=O)N1CCC2(CC1)OCCO2 ?
eIF4E 4G PPI: 8.1; Autophagy HCS: active; INS promoter inh: 6.7; PERK inhibitor: 0.7; Ins promoter up: 0.13

What do the screens show for `CC1(C)C[C@H]2C=C(C=O)[C@]3(C=O)C[C@]3(C)[C@H]2C1`?
eIF4E 4G PPI: 10.4; Autophagy HCS: inactive; INS promoter inh: -277.3; PERK inhibitor: 0.3; Ins promoter up: inconclusive

What do the screens show for `CC(C)CN(CC(C)C)c1ccc(C=C2C(=O)NC(=S)NC2=O)cc1[N+](=O)[O-]`?
eIF4E 4G PPI: 61.5*[fluorescence artefact?]; Autophagy HCS: inactive; INS promoter inh: 16.7; PERK inhibitor: 1.7; Ins promoter up: 0.44

Compound activity: PubChem, several laboratories
